Source: PubChem BioAssay
LYPLA1 inh: counter-screen for PME1 inhibitors: inhibitors of human LYPLA1 | O75608 | recombinant LYPLA1, FP-Rh probe fluorescence polarization | inhibition, % at 5.9 µM | hit rate 0.16% among 320,000;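 active = inhibition above the mean of all tested compounds plus 3 SD, set per campaign, cut at about 14% in these data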;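 also: inhibitors block serine hydrolase probe labeling of LYPLA1 so polarization falls; 0% = enzyme with DMSO and 100% = wells lacking LYPLA1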
Target sequence (O75608 whole entry, looked up): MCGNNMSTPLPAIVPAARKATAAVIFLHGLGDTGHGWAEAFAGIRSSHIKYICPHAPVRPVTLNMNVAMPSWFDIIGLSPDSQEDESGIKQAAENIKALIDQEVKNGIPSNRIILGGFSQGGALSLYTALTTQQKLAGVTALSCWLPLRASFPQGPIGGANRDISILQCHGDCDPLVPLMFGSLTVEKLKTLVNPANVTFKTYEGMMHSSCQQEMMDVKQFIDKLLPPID
PAD4 FP inh: inhibitors of human PAD4; recombinant PAD4, RCA probe fluorescence polarization; inhibition, % at 6.36 µM; hit rate 0.41% among 330,000; AID 485272;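 active = percent inhibition above a cutoff equal to the mean of all tested compounds plus 3 SD, cut at about 15% in these data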;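 also: 0% = PAD4 with RCA probe and DMSO and 100% = probe without PAD4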
PME-1 primary: blocks human protein phosphatase methylesterase 1 | recombinant PME-1, FP-Rh probe fluorescence polarization | inhibition, % at 5.9 µM | Q9Y570 | hit rate 0.53% among 320,000;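 active = inhibition above the campaign mean of all compounds plus 3 SD, cut at about 26% in these data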;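 also: competitive labeling of PME-1 active site by serine hydrolase directed probe; 0% = PME-1 with DMSO and 100% = wells lacking PME-1 enzyme; inhibitors block probe labeling so polarization falls and inhibition rises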
LYPLA2 counter: counter-screen for PME1 inhibitors: inhibitors of human LYPLA2; recombinant LYPLA2, FP-Rh probe fluorescence polarization; inhibition, % at 5.9 µM; hit rate 0.38% among 320,000; AID 2177;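 active = inhibition above the screen-wide mean plus 3 SD, limit set per campaign, cut at about 26% in these data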;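 also: 0% = LYPLA2 with DMSO and 100% = wells lacking LYPLA2 enzyme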
Target sequence (O95372 whole entry, looked up): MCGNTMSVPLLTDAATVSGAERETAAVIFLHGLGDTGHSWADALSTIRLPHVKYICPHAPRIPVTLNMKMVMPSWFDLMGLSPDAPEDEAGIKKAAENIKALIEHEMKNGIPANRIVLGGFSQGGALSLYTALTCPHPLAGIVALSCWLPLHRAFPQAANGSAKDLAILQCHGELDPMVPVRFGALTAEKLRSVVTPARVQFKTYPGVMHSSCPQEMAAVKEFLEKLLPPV
GSTO1 counter: counter-screen for RBBP9 inhibitors: inhibitors of human GSTO1; recombinant GSTO1, activity-based probe fluorescence polarization; AID 1974; P78417; inhibition, % at 5.96 µM; hit rate 1.1% among 300,000;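 active = inhibition above the campaign mean inhibition plus 3 SD, cut at about 35% in these data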;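 also: 0% = GSTO1-1 with DMSO and 100% = wells lacking GSTO1-1 enzyme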
Target sequence (P78417 whole entry, looked up): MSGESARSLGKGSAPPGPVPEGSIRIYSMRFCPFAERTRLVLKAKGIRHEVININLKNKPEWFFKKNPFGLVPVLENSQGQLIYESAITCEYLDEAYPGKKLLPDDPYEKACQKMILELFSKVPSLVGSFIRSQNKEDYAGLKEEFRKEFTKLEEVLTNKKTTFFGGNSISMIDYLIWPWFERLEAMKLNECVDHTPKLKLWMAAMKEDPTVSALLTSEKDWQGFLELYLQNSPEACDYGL
Fam108B counter: blocks mouse Fam108B hydrolase in RBBP9 counter-screen; recombinant Fam108B, FP-Rh probe fluorescence polarization; inhibition, % at 9.51 µM; hit rate 0.33% among 300,000; AID 1947;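 active = inhibition above the screen mean inhibition plus 3 SD, computed separately per campaign, cut at about 18% in these data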;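 also: inhibitors lower polarization as less probe binds the enzyme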
Fam108b confirm: confirmation of mouse Fam108b serine hydrolase inhibitors | recombinant Fam108b, FP-Rh probe fluorescence polarization | shares compounds with Fam108B counter | hit rate 44% among 930 | AID 1978 | inhibition, % at 9.51 µM;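 active = inhibition above a limit from the primary screen, the mean over all compounds plus 3 SD, cut at about 19% in these data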;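 also: 0% = median of active Fam108b wells and 100% = catalytically dead S170A mutant; inhibitors free the probe so polarization falls as inhibition rises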
Fam108b inh: mouse ABHD17B inhibition | shares compounds with Fam108B counter | recombinant Fam108b, gel-based ABPP, fluorophosphonate probe | inhibition, % at 20 µM | hit rate 44% among 260; in the data active = inhibition above about 40%
GSTO1 inh conf: confirmation of human GSTO1 inhibitors; shares compounds with GSTO1 counter; recombinant GSTO1, probe fluorescence polarization; inhibition, % at 5.96 µM; hit rate 54% among 2,400;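 active = inhibition above the primary screen's cutoff, its mean inhibition plus 3 SD, cut at about 35% in these data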;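 also: loss of polarization as inhibitors block binding of rhodamine sulfonate ester activity probe; 0% = GSTO1 with DMSO and 100% = wells lacking GSTO1 enzyme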
LYPLA1 confirm: LYPLA1 (human) inhibition, confirmation counter-screen. shares compounds with LYPLA1 inh. recombinant LYPLA1, FP-Rh probe fluorescence polarization. inhibition, % at 5.9 µM. hit rate 69% among 480. AID 2233;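 active = mean inhibition across replicates above the hit cutoff set in the primary screen, cut at about 15% in these data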;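 also: loss of FP-Rh probe labeling of LYPLA1 seen as lower polarization; 0% = LYPLA1 with DMSO and 100% = wells lacking LYPLA1 enzyme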
LYPLA2 confirm: LYPLA2 (human) inhibition, confirmation counter-screen. shares compounds with LYPLA2 counter. recombinant LYPLA2, FP-Rh probe fluorescence polarization. inhibition, % at 5.9 µM. hit rate 72% among 1,100. AID 2232;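 active = mean inhibition across replicates above the hit cutoff set in the primary screen, cut at about 26% in these data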;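 also: blocked labeling of the enzyme by serine hydrolase FP-Rh probe lowers polarization; 0% = enzyme with DMSO and 100% = wells lacking LYPLA2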
PAD4 FP conf: PAD4 (human) inhibition, confirmed; recombinant PAD4, RCA probe fluorescence polarization; inhibition, % at 6.36 µM; hit rate 28% among 1,200; AID 488796; shares compounds with PAD4 FP inh;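 active = mean inhibition across replicates above the hit cutoff set by the earlier primary screen, cut at about 15% in these data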;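 also: inhibitors block active-site labeling by the probe so polarization falls; 0% = PAD4 with probe and DMSO and 100% = probe without PAD4 enzyme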
* hit, by the source's call; x = no result given. Most compounds without a hit are left out; they make up all but 1.8% or so of the library.

SMILES	LYPLA1 inh	PAD4 FP inh	PME-1 primary	LYPLA2 counter	GSTO1 counter	Fam108B counter	Fam108b confirm	GSTO1 inh conf	PAD4 FP conf	others
Cc1ccc(S(=O)(=O)/N=C2\C=C(Nc3cccc(C(=O)O)c3)C(=O)c3ccccc32)cc1	2.9	62.9*	24.7	20.9	89.5*	49.6*	60.3*	85.1*	46.1*	Fam108b inh=0.0
O=C(O)CN1C(=O)/C(=C\c2cc(Br)ccc2OCc2ccc(Cl)cc2Cl)SC1=S	-7.7	5.5	3.1	-12.0	1.8	-9.3	x	x	x
O=C(Nc1cc(C(F)(F)F)ccc1N1CCCC1)C1=COCCO1	7.3	-4.3	5.0	5.4	-1.7	4.0	x	x	x
CCOC(=O)Cn1ccc(NC(=O)c2ccc3c(c2)OCO3)n1	-5.0	3.0	4.8	-7.9	3.8	-0.7	x	x	x
COc1cccc(C2Nc3c(F)cc(Br)cc3C3C=CCC32)c1OC (stereo not given)	4.6	-2.5	-2.5	3.7	3.1	-1.2	x	x	x
O=C(O)CSc1cc(NS(=O)(=O)c2ccc(Br)cc2)c2ccccc2c1O	8.5	31.0*	29.8*	37.5*	90.3*	22.3*	2.7	81.5*	-1.7	LYPLA2 confirm=20.5
N#CCCN(CCC#N)C(=O)C1c2ccccc2Oc2ccccc21	76.4*	100.8*	84.0*	76.0*	51.9*	66.9*	2.7	9.7	7.5	LYPLA1 confirm=2.9;LYPLA2 confirm=3.0
OCCNC(=S)Nc1ccc2nsnc2c1	14.1	28.4*	24.2	12.2	85.1*	28.3*	-0.9	x	5.8
O=C(CNS(=O)(=O)c1ccc(F)cc1)N1CCCCCC1	3.2	1.9	4.7	0.7	2.4	-0.3	x	x	x
CCCn1nc([N+](=O)[O-])c(C(C#N)c2nc3ccccc3s2)c(Cl)c1=O (stereo not given)	-0.7	19.1*	35.9*	17.2	66.0*	31.5*	31.3*	44.4*	22.7*	Fam108b inh=0.0
Cc1ccc(S(=O)(=O)/N=C2/C=C(Sc3ncn[nH]3)C(=O)c3ccccc32)cc1	5.6	39.1*	46.2*	47.0*	96.3*	80.2*	65.4*	88.0*	9.8	LYPLA2 confirm=57.0*
CCN1/C(=C/C=C/c2sc3ccccc3[n+]2CC)Sc2ccccc21	-138.9	-112.0	-296.5	-290.9	-167.7	-310.2	x	x	x
Cc1ccc(NC(=O)C[n+]2ccn(C3=C([O-])c4ccccc4C3=O)c2)cc1	0.4	1.2	3.0	6.1	-1.4	1.8	x	x	x
Cc1nc(N2CCN(C(=O)c3ccco3)CC2)nc2c1C(=O)CCC2	1.6	-5.0	1.2	8.1	-5.0	4.9	x	x	x
Cc1ccccc1-n1c(C)nc2ccccc21	1.7	-0.1	-8.2	0.6	-5.1	-1.4	x	x	x
Cc1onc(-c2ccccc2Cl)c1C(=O)Nc1ccccc1O	2.1	-1.4	0.4	2.4	-3.8	1.3	x	x	x
CC(C)CN(C(=O)COC(=O)Cc1cccc2ccccc12)c1c(N)n(Cc2ccccc2)c(=O)[nH]c1=O	6.5	8.0	-0.8	-1.0	-2.3	0.4	x	x	x
O=C(NCC(=O)N1CCN(Cc2ccccc2)CC1)c1ccc(Br)o1	-0.3	1.6	-1.2	7.8	2.4	-1.4	x	x	x
CCN(Cc1ccc(OC)c(F)c1)C(=O)C1CCCO1 (stereo not given)	-1.6	1.2	0.7	-7.0	-2.1	-2.6	x	x	x
COc1ccc(C)cc1Nc1n[n+](-c2ccccc2)c(-c2ccc(N(C)C)cc2)s1	3.5	-2.4	0.3	4.7	0.2	2.9	x	x	x
O=C1/C(=C/C=C/c2ccco2)SC(=S)N1NS(=O)(=O)c1ccccc1	-9.5	64.7*	-36.2	-10.7	-3.2	52.6*	13.8	x	2.8
CC(=O)Nc1ccc(N2C(=O)c3cccc4c(O)ccc(c34)C2=O)cc1	17.2*	38.8*	17.7	20.4	24.8	25.6*	12.4	x	36.5*	LYPLA1 confirm=15.9*
CCCCNC(=O)CC1Nc2ccccc2NC1=O (stereo not given)	0.6	-5.3	-0.3	-6.0	-0.2	-2.8	x	x	x
Cc1ccc(S(=O)(=O)/N=C2\C=C(Nc3cccc(C(=O)O)c3)C(=O)c3ccccc32)c(C)c1	-4.3	66.2*	23.2	3.9	93.0*	34.9*	49.4*	91.5*	50.5*	Fam108b inh=15.0
N#CCN(CC#N)C(=O)C1c2ccccc2Oc2ccccc21	87.0*	55.6*	77.4*	105.4*	19.4	91.3*	-8.7	x	2.5	LYPLA1 confirm=2.2;LYPLA2 confirm=0.4
SMILES	LYPLA1 inh	PAD4 FP inh	PME-1 primary	LYPLA2 counter	GSTO1 counter	Fam108B counter	Fam108b confirm	GSTO1 inh conf	PAD4 FP conf	others
COc1ccc2c(c1)CCCC21NC(=O)N(CC(=O)c2cc(F)ccc2F)C1=O (stereo not given)	-1.2	2.5	5.9	2.8	x	x	x	x	x
C=Cc1c(C)c2cc3[nH]c(cc4nc(cc5nc(cc1[nH]2)C(C)=C5CCC(=O)O)C(CCC(=O)O)=C4C)c(C)c3C=C	13.7	24.0*	-4.0	17.3	89.2*	46.5*	44.1*	82.0*	2.7	Fam108b inh=0.0
COc1ccc(S(=O)(=O)/N=C2\C=C(Nc3ccc(O)cc3)C(=O)c3ccccc32)cc1	-9.7	61.7*	36.2*	-8.0	94.5*	28.1*	37.1*	89.3*	57.5*	Fam108b inh=65.0*
CC(C)=CCC1=C(OCC(=O)O)C(=O)c2ccccc2C1=O	1.8	27.6*	20.9	8.0	89.0*	22.5*	11.8	84.8*	-1.1
CNc1ccc2c3c(cccc13)C(=O)N(C)C2=O	58.7*	94.7*	77.1*	82.2*	40.1*	62.0*	47.1*	31.5	86.3*	Fam108b inh=25.0;LYPLA1 confirm=47.1*;LYPLA2 confirm=59.0*
CCC(CNc1cc(OC)cc2cccnc12)NC1CCCCC1 (stereo not given)	22.5*	89.8*	37.6*	29.7*	80.2*	29.6*	3.3	8.8	13.7	LYPLA1 confirm=12.9;LYPLA2 confirm=43.4*
Cc1ccccc1NC1=C/C(=N\S(=O)(=O)c2cccs2)c2ccccc2C1=O	4.8	70.0*	29.6*	19.5	92.4*	40.5*	59.9*	88.1*	53.4*	Fam108b inh=60.0*
Nc1cc2nsnc2cc1Br	75.7*	77.7*	46.6*	86.7*	92.4*	71.2*	62.3*	90.6*	53.0*	Fam108b inh=50.0*;LYPLA1 confirm=72.5*
Cc1cccc(NS(=O)(=O)c2cccc(C(=O)N3CCC3)c2)c1	-1.5	-5.6	-3.2	-2.3	x	x	x	x	x
